Usually inhibition stands for the relative decrease from the control value, in per cent.

Consider nine compounds from ChEMBL document CHEMBL1961873, “Compounds: GSK PKIS; Assays: Nanosyn kinase panel” (2012).

The structures appear in SMILES notation.

In test [1] the target is Serine/threonine-protein kinase PAK 6 (Homo sapiens) (UniProt Q9NQU5). The note with it: at 1 µM.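 Further: values are mean percent inhibition of PAK6 kinase.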
Test [2] relates to Tyrosine-protein kinase ABL1 (Homo sapiens), P00519 [E255K]. The note with it: at 0.1 µM.
Test [3] has the same test system. The note with it: at 1 µM.
Test [4] concerns Tyrosine-protein kinase ABL1 (Homo sapiens), P00519 [H396P]. The note with it: at 0.1 µM.
For test [5] the test system is unchanged. To be noted: at 1 µM.
Test [6] deals with Tyrosine-protein kinase ABL1 (Homo sapiens), P00519 [M351T]. The note with it: at 0.1 µM.
The test system is the same in test [7]. The note with it: at 1 µM.
The test system of test [8] is Tyrosine-protein kinase ABL1 (Homo sapiens), P00519 [Q252H]. To be noted: at 0.1 µM.
For test [9] the test system is unchanged. The note with it: at 1 µM.
In test [10] the test system is Tyrosine-protein kinase ABL1 (Homo sapiens), P00519 [T315I]. The note with it: at 0.1 µM.
Test [11] has the same test system. The note with it: at 1 µM.
Test [12] deals with Tyrosine-protein kinase ABL1 (Homo sapiens), P00519 [Y253F]. To be noted: at 0.1 µM.
For test [13] the test system is unchanged. To be noted: at 1 µM.
In test [14] the target is Tyrosine-protein kinase ABL1 (Homo sapiens) (UniProt P00519). To be noted: at 0.1 µM.
The target is the same in test [15]. To be noted: at 1 µM.
The target of test [16] is ALK tyrosine kinase receptor (Homo sapiens) (UniProt Q9UM73). To be noted: at 0.1 µM.
Test [17] shares this target. The note with it: at 1 µM.
Test [18] concerns the target Tyrosine-protein kinase ABL2 (Homo sapiens) (UniProt P42684). To be noted: at 0.1 µM.
Test [19] has the same target. To be noted: at 1 µM.
Test [20] concerns the target Tyrosine-protein kinase receptor UFO (Homo sapiens) (UniProt P30530). To be noted: at 0.1 µM.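 Further: values are mean percent inhibition of AXL from the GSK PKIS screen.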

Sequence of Tyrosine-protein kinase ABL2 (Homo sapiens) (P42684 whole entry): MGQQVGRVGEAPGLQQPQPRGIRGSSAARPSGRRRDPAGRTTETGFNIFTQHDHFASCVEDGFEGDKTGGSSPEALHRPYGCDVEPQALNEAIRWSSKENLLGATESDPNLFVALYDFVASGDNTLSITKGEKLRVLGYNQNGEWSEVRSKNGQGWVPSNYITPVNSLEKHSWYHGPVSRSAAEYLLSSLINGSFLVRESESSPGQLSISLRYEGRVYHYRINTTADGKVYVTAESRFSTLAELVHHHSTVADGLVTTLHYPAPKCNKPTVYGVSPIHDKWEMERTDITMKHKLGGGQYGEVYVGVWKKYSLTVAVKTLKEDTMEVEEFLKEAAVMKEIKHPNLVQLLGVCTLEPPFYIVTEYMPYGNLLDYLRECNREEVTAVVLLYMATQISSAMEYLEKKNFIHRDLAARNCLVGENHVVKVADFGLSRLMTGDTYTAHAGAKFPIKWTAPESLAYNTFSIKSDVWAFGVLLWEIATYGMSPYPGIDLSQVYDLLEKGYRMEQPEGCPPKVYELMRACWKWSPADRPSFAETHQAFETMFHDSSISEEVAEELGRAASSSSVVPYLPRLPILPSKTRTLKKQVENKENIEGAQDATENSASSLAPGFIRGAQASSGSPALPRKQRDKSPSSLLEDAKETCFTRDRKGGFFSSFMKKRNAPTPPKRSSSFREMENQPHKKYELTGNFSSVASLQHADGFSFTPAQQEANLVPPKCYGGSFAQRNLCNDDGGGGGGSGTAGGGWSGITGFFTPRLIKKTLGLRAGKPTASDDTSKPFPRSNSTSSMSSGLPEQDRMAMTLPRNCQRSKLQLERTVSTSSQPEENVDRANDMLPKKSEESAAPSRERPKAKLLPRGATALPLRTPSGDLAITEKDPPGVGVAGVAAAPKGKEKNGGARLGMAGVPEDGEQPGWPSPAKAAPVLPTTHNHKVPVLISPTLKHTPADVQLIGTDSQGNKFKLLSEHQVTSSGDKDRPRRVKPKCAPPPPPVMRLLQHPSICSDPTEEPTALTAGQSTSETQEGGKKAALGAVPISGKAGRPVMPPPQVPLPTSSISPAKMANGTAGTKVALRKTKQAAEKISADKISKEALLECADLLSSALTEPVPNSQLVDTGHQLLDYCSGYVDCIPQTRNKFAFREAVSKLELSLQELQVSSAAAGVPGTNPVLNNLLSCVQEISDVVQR
Sequence of ALK tyrosine kinase receptor (Homo sapiens) (Q9UM73 19-1620 limits assumed): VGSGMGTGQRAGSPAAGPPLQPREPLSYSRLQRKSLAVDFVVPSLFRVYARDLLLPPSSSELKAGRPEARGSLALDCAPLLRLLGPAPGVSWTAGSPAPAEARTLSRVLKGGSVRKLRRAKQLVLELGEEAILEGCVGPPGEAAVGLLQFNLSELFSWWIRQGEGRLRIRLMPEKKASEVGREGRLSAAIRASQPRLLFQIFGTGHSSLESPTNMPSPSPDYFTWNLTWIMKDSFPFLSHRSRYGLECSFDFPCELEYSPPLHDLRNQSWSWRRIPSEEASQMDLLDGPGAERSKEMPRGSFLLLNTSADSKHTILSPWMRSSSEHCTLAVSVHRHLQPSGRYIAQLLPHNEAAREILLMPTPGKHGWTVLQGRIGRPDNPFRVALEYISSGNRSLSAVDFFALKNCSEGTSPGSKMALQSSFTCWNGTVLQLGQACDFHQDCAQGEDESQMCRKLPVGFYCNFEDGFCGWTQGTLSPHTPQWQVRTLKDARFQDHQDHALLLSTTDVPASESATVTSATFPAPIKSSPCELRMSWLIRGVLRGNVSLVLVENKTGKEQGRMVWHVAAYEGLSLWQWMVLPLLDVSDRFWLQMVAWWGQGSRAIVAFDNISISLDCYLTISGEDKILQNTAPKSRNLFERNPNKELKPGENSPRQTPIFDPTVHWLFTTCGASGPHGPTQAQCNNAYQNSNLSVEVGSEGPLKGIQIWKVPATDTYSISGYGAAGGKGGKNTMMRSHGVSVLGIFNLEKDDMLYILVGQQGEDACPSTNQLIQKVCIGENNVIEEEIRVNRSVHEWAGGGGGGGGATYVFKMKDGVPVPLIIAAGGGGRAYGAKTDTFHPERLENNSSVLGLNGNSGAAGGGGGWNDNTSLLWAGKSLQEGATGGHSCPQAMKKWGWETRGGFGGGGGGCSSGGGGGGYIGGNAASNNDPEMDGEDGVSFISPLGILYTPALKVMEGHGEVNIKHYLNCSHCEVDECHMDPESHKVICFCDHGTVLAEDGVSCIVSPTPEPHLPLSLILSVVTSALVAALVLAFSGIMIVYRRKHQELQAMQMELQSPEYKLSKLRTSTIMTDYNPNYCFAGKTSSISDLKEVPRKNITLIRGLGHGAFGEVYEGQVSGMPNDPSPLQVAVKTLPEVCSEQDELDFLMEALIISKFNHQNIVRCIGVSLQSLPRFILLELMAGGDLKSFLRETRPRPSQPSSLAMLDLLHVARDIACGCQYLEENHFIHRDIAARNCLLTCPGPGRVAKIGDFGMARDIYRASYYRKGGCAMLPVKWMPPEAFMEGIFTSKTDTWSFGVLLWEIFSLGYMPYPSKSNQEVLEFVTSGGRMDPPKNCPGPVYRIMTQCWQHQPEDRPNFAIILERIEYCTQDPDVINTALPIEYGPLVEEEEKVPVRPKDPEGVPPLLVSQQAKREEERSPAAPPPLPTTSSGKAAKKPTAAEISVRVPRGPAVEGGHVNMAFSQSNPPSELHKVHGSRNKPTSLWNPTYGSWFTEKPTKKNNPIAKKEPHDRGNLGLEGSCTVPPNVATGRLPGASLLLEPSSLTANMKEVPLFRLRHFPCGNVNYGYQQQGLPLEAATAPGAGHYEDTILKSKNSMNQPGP
Sequence of Serine/threonine-protein kinase PAK 6 (Homo sapiens) (Q9NQU5 whole entry, looked up): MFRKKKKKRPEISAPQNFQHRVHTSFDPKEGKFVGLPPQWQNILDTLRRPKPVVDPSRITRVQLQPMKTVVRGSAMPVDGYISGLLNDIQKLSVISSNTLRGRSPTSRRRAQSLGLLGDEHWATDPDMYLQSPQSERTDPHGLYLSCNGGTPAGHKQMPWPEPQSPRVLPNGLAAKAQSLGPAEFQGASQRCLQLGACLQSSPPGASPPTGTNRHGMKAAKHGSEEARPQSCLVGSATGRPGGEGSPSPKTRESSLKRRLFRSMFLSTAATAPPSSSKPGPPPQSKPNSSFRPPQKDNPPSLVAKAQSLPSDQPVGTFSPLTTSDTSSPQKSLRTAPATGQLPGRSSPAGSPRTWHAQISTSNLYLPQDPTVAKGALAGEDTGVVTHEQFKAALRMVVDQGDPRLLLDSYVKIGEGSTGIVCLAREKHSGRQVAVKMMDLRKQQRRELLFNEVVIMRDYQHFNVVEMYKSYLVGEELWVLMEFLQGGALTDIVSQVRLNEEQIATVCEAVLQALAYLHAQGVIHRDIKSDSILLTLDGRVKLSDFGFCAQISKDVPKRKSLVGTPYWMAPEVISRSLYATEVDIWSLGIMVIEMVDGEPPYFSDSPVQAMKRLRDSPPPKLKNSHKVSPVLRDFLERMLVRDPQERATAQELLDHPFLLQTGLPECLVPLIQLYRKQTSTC
Sequence of Tyrosine-protein kinase receptor UFO (Homo sapiens) (P30530 whole entry): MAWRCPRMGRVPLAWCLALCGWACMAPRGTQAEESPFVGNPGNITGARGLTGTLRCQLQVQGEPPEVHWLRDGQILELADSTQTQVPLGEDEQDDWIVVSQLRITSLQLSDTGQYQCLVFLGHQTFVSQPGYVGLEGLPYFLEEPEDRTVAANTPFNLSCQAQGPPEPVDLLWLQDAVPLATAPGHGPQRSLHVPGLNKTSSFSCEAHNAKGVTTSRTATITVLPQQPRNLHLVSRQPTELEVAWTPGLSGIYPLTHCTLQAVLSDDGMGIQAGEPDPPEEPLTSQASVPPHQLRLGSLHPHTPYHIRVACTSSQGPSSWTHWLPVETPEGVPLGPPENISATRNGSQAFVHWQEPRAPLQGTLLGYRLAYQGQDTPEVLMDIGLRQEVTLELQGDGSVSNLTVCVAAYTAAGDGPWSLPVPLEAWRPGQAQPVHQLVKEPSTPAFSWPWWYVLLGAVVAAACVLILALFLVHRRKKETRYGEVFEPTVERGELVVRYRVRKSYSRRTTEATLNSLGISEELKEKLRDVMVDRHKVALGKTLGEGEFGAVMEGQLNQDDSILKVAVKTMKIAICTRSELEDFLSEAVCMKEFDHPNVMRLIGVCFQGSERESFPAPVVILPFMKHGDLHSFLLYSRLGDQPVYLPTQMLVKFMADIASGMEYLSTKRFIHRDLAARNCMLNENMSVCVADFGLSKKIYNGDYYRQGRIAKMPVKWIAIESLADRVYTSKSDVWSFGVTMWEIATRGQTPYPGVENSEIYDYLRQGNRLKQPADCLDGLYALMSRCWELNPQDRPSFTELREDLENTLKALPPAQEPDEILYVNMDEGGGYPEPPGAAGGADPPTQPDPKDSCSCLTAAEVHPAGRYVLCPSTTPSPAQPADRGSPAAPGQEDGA

Consider `Cc1cc(O)cc(C)c1/C=C/c1cncc(C(=O)OC(C)(C)C)c1`, for which the inhibition in test [1] was -0.98%; in [2] it was 4.42%; in [3], 21.6%; in test [4] it was 7.59%; in test [5] it was 35%; in [6], 9.08%. Moreover, the inhibition in test [7] is 46%; in [8], 11.7%; in [9], 52.5%; in test [10], 1.3%; in test [11], 4.07%; in test [12], 9.34%. Further, the inhibition in [13] turned out to be 38.4%; in test [14], 5.51%; in test [15], 31.9%; in test [16], 3.06%; in test [17], 5.54%; in test [18], 8.31%. Moreover, the figures for the inhibition in test [19] and in test [20] were 36.2% and -3.22%, respectively.

As for `NS(=O)(=O)c1ccc(N/N=C2\C(=O)Nc3cccc(CCc4ccncc4)c32)cc1`, the inhibition in test [1] is -3.63%; in test [2], -0.21%; in [3] it was 3.53%; in test [4] it was 2.64%; in [5], 7.39%; in test [6], 3.41%. The inhibition worked out at 8.25% in test [7]; 1.54% in test [8]; 7.74% in test [9]; 1.83% in test [10]; 6.34% in [11]; 3.29% in test [12]. Also, the inhibition is 8.15% in [13]; 3.11% in test [14]; 4.4% in test [15]; 1.31% in [16]; 4.47% in test [17]; 2.11% in test [18]. In addition, the inhibition was 3.55% in [19] and -0.12% in test [20].

Turning to `Fc1cccc(COc2ccc(Nc3ncncc3C#Cc3ccccc3)cc2Cl)c1`, the inhibition in [1] is -8.4%; in test [2], 3.27%; in [3], 5.06%; in test [4] it was 3.58%; in test [5], 4.02%; in test [6], 0.94%. Further, the inhibition in test [7] came out at 5.32%; in [8], 4.91%; in test [9], 3.96%; in test [10], 4.11%; in test [11], 5.21%; in [12], 2.86%. Further, the inhibition was found to be 4.69% in test [13]; 4.16% in test [14]; 11.3% in test [15]; 2.52% in test [16]; 4.64% in test [17]; 3.23% in test [18]. Besides, the inhibition in test [19] is 1.72%; in test [20], -5.96%.

For `COc1cc(N2CCN(C(C)C)CC2)ccc1Nc1nc(Nc2cccc(F)c2C(=O)O)c2cc[nH]c2n1`, the inhibition is -0.16% in test [1]; 3.61% in [2]; 5.65% in test [3]; 1.72% in test [4]; 3.69% in [5]; 1.07% in test [6]. The inhibition in test [7] was found to be 2.29%; in test [8], 4.74%; in [9], 5.16%; in [10] it was 3.83%; in test [11] it was 7.98%; in test [12] it was 4.3%. The inhibition came out at 5.73% in test [13]; 5.38% in test [14]; 5.63% in test [15]; 68.1% in test [16]; 80.7% in [17]; 4.02% in test [18]. The results for the inhibition in [19] and in test [20] were 5.35% and 2.71%, respectively.

Regarding `CCOc1ccc2c(-c3ccnc(Nc4cc(OC)cc(C(F)(F)F)c4)n3)cnn2n1`, the inhibition in test [1] turned out to be 3.48%; in [2], 0.14%; in test [3] it was 4.02%; in test [4], 0.25%; in test [5], 6.23%; in test [6], 2.11%. The inhibition in test [7] was determined as 7.2%; in [8], 1.15%; in test [9], 6.33%; in [10] it was 0.17%; in test [11], 3.15%; in test [12], 2.66%. Further, the inhibition was 7.81% in test [13]; 5.8% in test [14]; 11.5% in test [15]; -0.08% in [16]; 1.27% in test [17]; 6.07% in test [18]. The inhibition in test [19] was 9.53%; in test [20] it was 0.45%.

For `O=C1Nc2ccccc2/C1=C1\CCc2cc(O)ccc21`, the inhibition in test [1] is -3.1%; in test [2], 1.09%; in test [3], 9.2%; in test [4] it was 5.59%; in test [5], 15%; in test [6], 4.89%. For the same compound, the inhibition in [7] turned out to be 15.4%; in test [8], 5.53%; in test [9], 12.8%; in test [10], 4.27%; in test [11], 16.2%; in test [12] it was 5%. For the same compound, the inhibition came to 15.6% in [13]; 3.68% in test [14]; 15% in [15]; 5.54% in [16]; 25.4% in test [17]; 2.63% in test [18]. Besides, the figures for the inhibition in [19] and in test [20] were 9.37% and -8.77%, respectively.

Regarding `FC(F)(F)CNc1nccc(-c2cnn3ncccc23)n1`, the inhibition in [1] was -2.36%; in test [2], 6.33%; in test [3], 1.46%; in test [4], 2.61%; in test [5] it was 2.38%; in [6], 0.25%. For the same compound, the inhibition in [7] is 0.76%; in test [8] it was 1.08%; in test [9], 1.59%; in test [10], 0.06%; in [11], 0.38%; in [12], 0.37%. Further, the inhibition in test [13] came to 2.04%; in test [14], 1.87%; in test [15] it was 4%; in test [16], 2.79%; in test [17], 3.31%; in test [18], 0.3%. For the same compound, the inhibition in test [19] was 3.29%; in test [20], -3.79%.

In the case of `NS(=O)(=O)c1cccc(N/C=C2\C(=O)Nc3ccccc32)c1`, the inhibition in [1] came to 1.64%; in test [2] it was 5.29%; in test [3], 7.64%; in [4], 6.01%; in [5], 8.67%; in test [6], 3.89%. Also, the inhibition turned out to be 8.75% in test [7]; 5.8% in [8]; 8.71% in test [9]; 3.14% in [10]; 8.55% in test [11]; 5.67% in test [12]. The inhibition in [13] is 11%; in [14] it was 3.17%; in test [15] it was 10.9%; in test [16], 2.94%; in [17], 12.7%; in [18], 4.2%. In addition, the inhibition in test [19] is 13.3%; in [20], -7.48%.

As to `N#Cc1ccc2c(-c3ccnc(NC4CC4)n3)c(-c3ccc(F)cc3)nn2c1`, the inhibition in test [1] was -2.35%; in test [2], -0.39%; in [3] it was 0.55%; in test [4], -0.57%; in [5], 3.93%; in test [6], -0.71%. For the same compound, the inhibition in test [7] was 3.61%; in test [8], 0.81%; in test [9], 4.72%; in test [10], -0.18%; in [11], 1.49%; in [12], -0.67%. Moreover, the inhibition in test [13] is 3.58%; in test [14], -0.74%; in test [15], 6.61%; in test [16], 0.92%; in test [17], 0.32%; in test [18], 0.94%. In addition, the results for the inhibition in test [19] and in test [20] were 5.29% and -4.43%, respectively.
